In the library only some 2.4% were active in any assay of this set; here they are far more common.
MBD2 inh: inhibitors of MBD2 binding to methylated DNA, primary screen, biochemical, TR-FRET, DNA-binding domain, human; MBD2 binding to methylated oligonucleotide; inhibition, % at 4.4 µM; actives 0.31% (n = 370,000); AID 686964, 2013; in the data active = inhibition above about 13%
LEDGF integ inh: blockers of LEDGF/p75-dependent integrase strand transfer – biochemical, TR-FRET, high throughput, primary screen; HIV-1 integrase (with human LEDGF/p75); TR-FRET IN-LEDGF/p75 DNA integration, Eu/Cy5; inhibition, % at 3.7 µM; actives 0.64% (n = 370,000);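 active = inhibition above the screen-wide mean plus 3 SD, cut at about 13% in these data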;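 also: signal is the Cy5 over europium emission ratio at 671 and 618 nm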
PLCg1 inh: PLC-gamma1 enzyme inhibitors, primary screen, biochemical, fluorescence, purified enzyme; inhibition, % at 12.2 µM; actives 0.84% (n = 370,000); fluorogenic substrate; in the data active = inhibition above about 9.5%
PLCb3 inh: human PLC-beta3 inhibitors, primary screen, biochemical, fluorescence | Purified PLC-beta3, fluorogenic substrate | actives 0.18% (n = 370,000) | 1-phosphatidylinositol 4,5-bisphosphate phosphodiesterase beta-3 (Homo sapiens), Q01970 | inhibition, % at 12.2 µM; in the data active = inhibition above about 11%
UHRF1 MBD2 ctr: UHRF1 methylated DNA binding inhibitors, primary screen, counter-screen for MBD2 inhibitor project, biochemical, TR-FRET, human UHRF1, single concentration; actives 0.75% (n = 370,000); E3 ubiquitin-protein ligase UHRF1 (Homo sapiens), Q96T88; inhibition, % at 4.4 µM; AID 687016, 2013; UHRF1 binding to methylated oligo; in the data active = inhibition above about 21%;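 also: UHRF1 SRA domain binding a hemimethylated CpG hairpin DNA probe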
Target sequence (Q96T88 whole entry, looked up, the tested form may be a part): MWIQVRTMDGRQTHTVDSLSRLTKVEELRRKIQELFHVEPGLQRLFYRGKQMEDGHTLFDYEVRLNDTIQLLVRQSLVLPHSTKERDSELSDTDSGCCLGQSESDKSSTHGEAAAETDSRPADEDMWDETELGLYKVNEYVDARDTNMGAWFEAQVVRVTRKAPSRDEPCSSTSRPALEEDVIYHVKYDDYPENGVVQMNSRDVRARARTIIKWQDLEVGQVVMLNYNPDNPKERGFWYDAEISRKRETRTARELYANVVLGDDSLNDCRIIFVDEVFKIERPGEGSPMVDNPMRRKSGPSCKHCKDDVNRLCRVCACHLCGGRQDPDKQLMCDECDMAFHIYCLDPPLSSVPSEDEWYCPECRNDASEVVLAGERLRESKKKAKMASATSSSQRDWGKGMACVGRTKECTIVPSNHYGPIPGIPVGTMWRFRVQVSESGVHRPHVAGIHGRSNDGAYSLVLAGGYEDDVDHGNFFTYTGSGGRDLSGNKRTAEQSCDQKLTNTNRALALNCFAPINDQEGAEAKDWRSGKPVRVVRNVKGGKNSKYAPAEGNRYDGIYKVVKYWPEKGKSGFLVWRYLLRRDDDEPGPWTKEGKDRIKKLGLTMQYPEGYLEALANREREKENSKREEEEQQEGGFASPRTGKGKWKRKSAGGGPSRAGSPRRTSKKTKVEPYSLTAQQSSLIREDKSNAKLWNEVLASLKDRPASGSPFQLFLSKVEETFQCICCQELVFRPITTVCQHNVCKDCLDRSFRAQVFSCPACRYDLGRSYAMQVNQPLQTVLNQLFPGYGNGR
IN multimer act: HIV-1 IN multimer formation enhancers, counter-screen for LEDGF/p75 integration inhibitor project, biochemical, TR-FRET | shares compounds with LEDGF integ inh | TR-FRET HIV-1 integrase multimerization | activation, % at 7.7 µM | actives 17% (n = 2,000) | AID 1053131, 2014; in the data active = activation above about 8.9%
TRFRET interf: TR-FRET optical interference artefacts, confirmation, artefact control for LEDGF/p75-dependent integration inhibitor project, biochemical, HIV-1 IN multimerization | shares compounds with LEDGF integ inh | TR-FRET optical interference counterscreen | inhibition, % at 7.7 µM | 2,000 tested, under 10 active;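 active = inhibition above the mean over all tested compounds plus 3 SD, which no compound reached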
IN-LEDGF confirm: inhibitors of HIV-1 IN-LEDGF/p75 DNA integration, confirmation, biochemical, TR-FRET; inhibition, % at 3.7 µM; TR-FRET LEDGF/p75-dependent HIV-1 integration; shares compounds with LEDGF integ inh; actives 36% (n = 2,000); in the data active = inhibition above about 14%
Of the large screens only hits and unclear results are named; the others gave an inactive call (follow-up assays come after a bar, where shown).

O=C(OCC#CCSc1nnc(-c2cc3ccccc3cc2O)o1)c1ccc(F)cc1	none
Cc1ccccc1C(=O)Nc1ccc(S(=O)(=O)NCC2CCCO2)cc1 (stereo not drawn)	LEDGF integ inh 14.9 | IN multimer act inactive | TRFRET interf inactive | IN-LEDGF confirm inactive
Cc1ccc(NC2=C(N3CCCCC3)C(=O)c3ccccc3C2=O)cc1	LEDGF integ inh 17.1 | IN multimer act inactive | TRFRET interf inactive | IN-LEDGF confirm 37.9
Cc1ccc(NC(=O)C2=CC(c3cccs3)=NS(=O)(=O)N2C)cc1	none
COC(=O)c1ccccc1NC(=O)NCC1CCN(Cc2ccc(OC)cc2)CC1	none
O=[N+]([O-])c1cc([N+](=O)[O-])c2nonc2c1Nc1ccc(O)cc1	LEDGF integ inh 15 | IN multimer act inactive | TRFRET interf inactive | IN-LEDGF confirm inactive
CCOC(=O)C1=C(C)N(C)C(=O)NC1c1cc2c(cc1[N+](=O)[O-])OCO2 (stereo not drawn)	LEDGF integ inh 14 | IN multimer act 10 | TRFRET interf inactive | IN-LEDGF confirm inactive
O=C(NCn1cnccc1=O)c1ccccc1	none
Nc1cc(Cl)ccc1Oc1ccccc1	LEDGF integ inh 35.7 | IN multimer act inactive | TRFRET interf inactive | IN-LEDGF confirm inactive
CCCCCC[C@@H](CC)CN(C(=O)Oc1ccccc1)c1ccccc1	none
C[n+]1c(-c2ccccc2)cc2c(=Cc3ccccc3)c3ccccc3n21	LEDGF integ inh 28.1 | IN multimer act inactive | TRFRET interf inactive | IN-LEDGF confirm 45.3
COc1ccc2ccccc2c1C=Nn1c(-c2n[nH]c3c2CCC3)n[nH]c1=S	none
Cc1oc(CC(C)C)cc1C(=O)Nc1ccc(C(=O)O)cc1	LEDGF integ inh 16 | IN multimer act inactive | TRFRET interf inactive | IN-LEDGF confirm inactive
COc1ccccc1NC(=O)/C(C#N)=C/C=C/c1ccco1	LEDGF integ inh 25.0 | IN multimer act inactive | TRFRET interf inactive | IN-LEDGF confirm inactive
Cc1ccc(OCC(=O)N(Cc2ccccc2)c2ccccn2)cc1	LEDGF integ inh 52 | IN multimer act inactive | TRFRET interf inactive | IN-LEDGF confirm inactive
Cc1ccc(N=Cc2cccc(O)c2O)c(C)c1	LEDGF integ inh 31 | IN multimer act inactive | TRFRET interf inactive | IN-LEDGF confirm 75
Cc1ccc(C)n1-c1sc2c(c1C(=O)O)CCCC2	LEDGF integ inh 25.3, UHRF1 MBD2 ctr 45.7 | IN multimer act inactive | TRFRET interf inactive | IN-LEDGF confirm 25.4
O=C(/C=C/c1ccco1)NCc1ccco1	none
Clc1cccc(-c2ccc(C=Nc3ccc(N4CCOCC4)cc3)o2)c1Cl	LEDGF integ inh 23.9 | IN multimer act inactive | TRFRET interf inactive | IN-LEDGF confirm inactive
CC(C)(C)OC(=O)N/N=C/c1cccn1-c1ccc([N+](=O)[O-])cc1	LEDGF integ inh 14 | IN multimer act inactive | TRFRET interf inactive | IN-LEDGF confirm inactive
CSC1=NC2C(N1)N(C)C(=O)N2C (stereo not drawn)	LEDGF integ inh 35.3 | IN multimer act inactive | TRFRET interf inactive | IN-LEDGF confirm inactive
CCCCOC(=O)CCc1n[nH]c(=O)[nH]c1=O	none
CC1=C(C(=O)N(C(C)C)C(C)C)CC(CC(=O)NCCN2CCOCC2)C(=O)N1CCCN1CCCC1=O (stereo not drawn)	none
CC1=C(C(=O)N(C)C)CC(CC(=O)NCCc2ccccn2)C(=O)N1Cc1ccc(F)cc1 (stereo not drawn)	none
O=c1cc(-c2ccccc2)[nH][nH]1	LEDGF integ inh 23.3 | IN multimer act inactive | TRFRET interf inactive | IN-LEDGF confirm inactive
O=C(NC1CCCCN(Cc2ccc(Cl)cc2)C1=O)c1cccs1 (stereo not drawn)	none

High-throughput results deposited in PubChem by The Scripps Research Institute Molecular Screening Center.
